PLK1 PBD block = inhibitors of human PLK1 polo-box domain binding | Plk1 PBD binding of FITC phosphopeptide, fluorescence polarization | Potency, µM, most hits filed as inhibitors | 360,000 compounds, 2.8% hits | AID 720504; note: series mostly up to about 57 µM; nearly all actives have a fitted effect of over 65% in size
Target sequence (P53350 whole entry, looked up, the tested form may be a part): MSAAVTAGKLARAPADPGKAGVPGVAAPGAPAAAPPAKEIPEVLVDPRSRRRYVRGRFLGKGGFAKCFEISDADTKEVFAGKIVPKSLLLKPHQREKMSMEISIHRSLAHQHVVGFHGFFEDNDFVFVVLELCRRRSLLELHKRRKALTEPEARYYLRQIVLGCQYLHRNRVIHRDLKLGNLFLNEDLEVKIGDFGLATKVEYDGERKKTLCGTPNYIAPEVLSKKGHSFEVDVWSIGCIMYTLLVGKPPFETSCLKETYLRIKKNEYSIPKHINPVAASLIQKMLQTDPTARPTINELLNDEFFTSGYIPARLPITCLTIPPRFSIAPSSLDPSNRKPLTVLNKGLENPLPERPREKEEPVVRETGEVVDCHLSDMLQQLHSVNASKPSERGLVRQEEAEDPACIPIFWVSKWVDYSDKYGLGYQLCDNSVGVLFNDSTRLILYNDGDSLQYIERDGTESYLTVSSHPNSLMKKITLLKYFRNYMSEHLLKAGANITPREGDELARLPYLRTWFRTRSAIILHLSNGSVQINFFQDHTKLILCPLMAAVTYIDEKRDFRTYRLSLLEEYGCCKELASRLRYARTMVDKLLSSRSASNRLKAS
12-LOX inh = ALOX12 (human) lipoxygenase inhibition; purified 12hLO, xylenol orange hydroperoxide absorbance; Potency, µM (doses to about 108 µM), hits mostly inhibitors; 580,000 compounds, 1.1% hits; P18054
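Purified human 12hLO (150 nM final) in 25 mM Hepes, 0.01% Triton X-100, pH 7.0 was preincubated 15 min at room temperature with compound. Then 40 uM arachidonic acid was added, 30 min. Hydroperoxide was read by Fe-XO absorbance ratio 573/405 nm.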
KAT2A inh = blocks human GCN5L2 histone acetyltransferase; GCN5L2 HAT assay, ThioGlo1 CoA-SH fluorescence; Potency, µM (highest dose often 58.9 µM), hits mostly inhibitors; 390,000 compounds, 0.21% hits
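GCN5L2 (20nM final) in 50mM HEPES, 0.1mM EDTA pH 7.5, 0.01% Tween-20 was preincubated 15 min at room temperature with compound, then given ThioGlo1 (50uM), H3(1-25) peptide (75uM) and acetyl-CoA (70uM); CoA-thiol fluorescence (Ex340/Em540) was read at 0 and 20 min.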
VDR inh = blocks the human vitamin D receptor. AID 504847. Potency, µM, hits mostly inhibitors. VDR-SRC2-3 peptide fluorescence polarization, 2 h. P11473. 400,000 compounds, 0.93% hits
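Compounds are added to VDR with labelled SRC2-3 coactivator peptide and held 2 h at room temperature. Inhibition of the VDR–peptide interaction is then read as a change in fluorescence polarization.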
A number is an active result; 0 = inactive; ? = inconclusive; - = no result shown; [ ] = another dose, or the depositor's remark. Shown are actives, neighbours in structure and some others; about 3% of the full set was active somewhere. Calls come from the whole dose curve; as a rule, active = well fitted curve in the direction sought with a large enough effect; inconclusive = small, poorly fitted or top-dose-only effect, or another doubt; inactive = no such curve, though single readings can be large; an effect the other way counts as inactive or inconclusive.

SMILES	PLK1 PBD block	12-LOX inh	KAT2A inh	VDR inh
CC(C)N1C(=O)C2(CCN(C(=O)c3ccc(Cl)cc3)C2)c2ccccc21 (stereo unspecified)	-	0[6.33 µM]	-	-
Cc1ccc(OCCN2CCCC2)cc1	0	0	0	?
COc1cc(C2CC(=O)Nc3c(-c4ccc(Cl)cc4)nsc32)cc2c1OCO2 (stereo unspecified)	-	0	-	-
Cc1cc(C)cc(OC2CCCCC2NS(=O)(=O)c2ccccc2)c1 (stereo unspecified)	0	0	0	0
CCc1nc2c(c(-c3ccc(Cl)cc3)n1)CN(Cc1ccc(F)cc1)CC2	-	0	-	-
Clc1ccc(OCCCCSc2ncccn2)cc1	30µM	0	0	0
O=C(NCCO)c1nc(-c2ccc(COc3ccc4c(c3)OCO4)cc2)no1	-	0	-	-
CS(=O)(=O)Nc1ccc(/C=C/C(=O)O)cc1	-	0	-	-
O=C(CN1C(=O)c2ccccc2C1=O)Nc1ccc(Cl)cn1	27µM	0	0	0
CC1CCN(CCCCOc2ccccc2F)CC1	29.9µM	0	0	?
COc1ccccc1CNC(=O)CCC[C@H]1NC[C@@H]2C[C@H]1CN(Cc1ccccc1)C2	-	10µM	-	-
Cc1noc(C)c1-c1nccc(Nc2ccc(F)cc2)n1	-	?	0	0
CNc1n[nH]c(=S)s1	0	22µM	?	?
CC(=O)OCC1=C(C(=O)O)N2C(=O)C(NC(=O)c3ccc(COc4c(C)cccc4Cl)o3)C2SC1 (stereo unspecified)	0	?	?	16µM
Cc1cc(C)c(NC(=S)NCC2CCN(C(C)c3ccccc3)C2)c(C)c1 (stereo unspecified)	2.67µM	?	0	44.7µM
O=C(Nc1ccc(Cl)cc1)Nc1ccc(Br)cn1	29.9µM	0	0	0
O=C(CSc1nnc(CNc2ccc(F)cc2)o1)OC1CCCCC1	21µM	0	0	?
O=C(O)C(Cc1c[nH]c2ccccc12)NS(=O)(=O)c1ccc(Cl)c(C(F)(F)F)c1 (stereo unspecified)	0	40µM	0	0
CN1CCN(CC(O)COCCOc2ccc(Br)cc2)CC1 (stereo unspecified)	27µM	0	0	25µM
CCCCN(Cc1ccccc1)c1ccc(C(=O)O)cc1NS(=O)(=O)c1ccc(C(C)=O)cc1	-	5.6µM	-	-
Nc1ccc(O)cc1	-	?	-	79µM
OCC1O[C@H]([S-])[C@H](O)[C@@H](O)[C@@H]1O.[Au+] (stereo partly specified)	-	-	0	2.8µM
O=C(/C=C/c1ccc(OCCCF)cc1)NCc1ccc(Cl)cc1	0	0	3.5µM	0
O=C(O)Cn1ccc2cc(OCc3cccc(-c4ccc(F)c(Cl)c4)c3)cnc21	-	50µM	-	-
CCN(CC)c1ccc(/C=C2\SC(=O)N(C(C)C)C2=O)o1	0	-	0	32µM
SMILES	PLK1 PBD block	12-LOX inh	KAT2A inh	VDR inh
N#Cc1ccccc1NC(=S)NC(=O)c1cccs1	8.4µM	?	0	0
COc1cccc(-c2ccc(NC(=O)C3CCCN(Cc4cc(C(C)C)n[nH]4)C3)cc2)c1 (stereo unspecified)	-	0	-	-
COc1ccc(Cl)cc1NC(=O)c1nc2ccccc2nc1N1CCCCC1	-	0	-	-
c1cc(SSc2ccncc2)ccn1	1.89µM	6.31µM	?	31.6µM
CCc1ccc(C(C)NC(=O)Cn2nc(-c3ccc(F)cc3)oc2=O)cc1 (stereo unspecified)	-	0	-	-
Cc1nc2c3cc(F)ccc3n(Cc3ccccc3F)c2s1	?	0	0	50µM
CCC(=O)N1CCN(c2nc3c(s2)CC(C(=O)Nc2ccc(OC)c(F)c2)CC3)CC1 (stereo unspecified)	-	25µM	-	-
COc1ccc(NC(=O)c2nc3cc(C)c(C)cc3nc2N2CCOCC2)cc1	-	0	-	-
c1ccc(Nc2nc(N3CCCCC3)nc(N3CCCCC3)n2)cc1	21µM	0	0	0
Cn1c(=S)c2[nH]c(SCCN)nc2n(C)c1=O	27µM	?	-	0
CCCc1nc2c(s1)CCc1onc(-c3ccc(OC)cc3)c1-2	27µM	?	-	?
OC(c1cc(-c2cccc(Cl)c2)nc2ccccc12)C1CCCCN1 (stereo unspecified)	0	35.5µM	-	0
CCCOc1cccc(C(=O)Nc2cc(-c3nc4ncccc4o3)ccc2OC)c1	-	0	-	-
O=c1ccc(=O)n(-c2ccccc2)[nH]1	0	0	0	0
CC(/C=C1\SC(=S)N(CCC(=O)Nc2ccccc2O)C1=O)=C\c1ccccc1	0	0	?	0
CCOC(=O)C1=CC[C@@H](c2ccccc2)N(S(=O)(=O)c2ccc(C)cc2)[C@H]1C	0	0	-	-

Compound activity as filed in PubChem BioAssay.
